# The entries come from a sample that favours hits as a whole.
# IDE exosite inh – exo-site inhibitors of human insulin-degrading enzyme; P14735; purified IDE, FL-6b probe fluorescence polarization; stronger effect = lower value; z-score at 20 µM; hit rate 6.3% among 17,000;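 active = z-score of -3 or lower, meaning strong loss of probe binding signal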;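 note: His-tagged human IDE residues 42-1019 made in E. coli with 30 nM FL-6b probe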
# The depositor's hits bear a star; ! = not active in a repeat.
SMILES,IDE exosite inh
Cc1ccccc1-c1ccc([C@H]2[C@@H](CO)N3CCCCN(C(=O)Nc4ccccc4)C[C@@H]23)cc1,-1.4
CN(C)C(=O)c1cccc(-c2ccc(C3[C@H]4CNC[C@@H]3N4C(=O)NC3CCCC3)cc2)c1 (stereo not given in full),5.7
COc1ccccc1NC(=O)N1CCCCN2[C@H](C1)[C@@H](c1ccc(C#Cc3ccccc3)cc1)[C@@H]2CO,2.6
C[C@@H]1CN([C@@H](C)CO)C(=O)c2cc(NC(=O)C3CC3)ccc2O[C@@H]1CN(C)S(=O)(=O)c1ccccc1,0.11
O=C(NC1CCCC1)N1CCCCN2[C@H](C1)[C@H](c1ccc(-c3ccncc3)cc1)[C@@H]2CO,2.9
O=C(NC1CCCC1)N1CCCCN2[C@H](CO)[C@H](c3ccc(-c4cncnc4)cc3)[C@@H]2C1,3.7
OC[C@H]1[C@@H](c2ccc(-c3ccncc3)cc2)[C@@H]2CN(Cc3ccccn3)CCCCN12,-0.068
O=C(c1cccc(F)c1)N1CC(=O)N2[C@@H](CO)[C@@H](c3ccc(-c4ccccc4F)cc3)[C@@H]2C1,-1.1
COCC(=O)N1CC2(CCN(C(=O)c3cccnc3)CC2)c2c([nH]c3cc(OC)ccc23)[C@@H]1CO,-0.12
CN(C)C(=O)c1cccc(-c2ccc3c(c2)[C@@H]2[C@@H](CCN2C(=O)Nc2ccc(F)cc2)[C@H](CO)N3C)c1,0.88
COc1cccc(-c2ccc([C@H]3[C@@H](C#N)N(C(=O)Cc4ccncc4)[C@@H]3CO)cc2)c1,-3.8*
COc1ccc2c3c(n(C)c2c1)[C@H](CO)N(Cc1ccccc1OC)CC31CN(C)C1,-1.3
COc1ccc(C(=O)Nc2ccc3c(c2)C(=O)N(C)[C@H]2CC[C@H](CC(=O)NCC4CC4)O[C@H]2CO3)cc1,-3.6*
CO[C@@H]1CN(C)C(=O)c2cc(NC(=O)c3ccc(Oc4ccccc4)cc3)ccc2OC[C@H](C)NC[C@@H]1C,-8*
O=C(Nc1ccc2c(c1)OCO2)N1[C@@H]2CNC[C@H]1C2c1ccc(-c2ccncc2)cc1 (stereo not given in full),-3.2*!
OC[C@H]1[C@H](c2ccc(C#Cc3ccccc3F)cc2)[C@H]2CN(Cc3cncnc3)CCCCN21,-5.7*
O=C(Nc1nccs1)[C@H]1[C@H](CO)[C@H]2Cn3c(cccc3=O)[C@@H]1N2C(=O)C1CC1,-0.75
CO[C@@H](CN(C)Cc1ccc2c(c1)OCO2)[C@@H](C)CN(C(=O)Nc1ccc(F)cc1)[C@@H](C)CO,1.1
CS(=O)(=O)N1[C@H](C#N)[C@@H](c2ccc(C#Cc3cccc(F)c3)cc2)[C@H]1CO,-2.1
COc1ccc(NC(=O)N2[C@@H]3CNC[C@H]2C3c2ccc(-c3cccc(C(=O)N(C)C)c3)cc2)cc1 (stereo not given in full),0.85
CCC(=O)N1[C@H](CO)[C@H](c2ccccc2)C12CN(C(=O)c1ccncc1)C2,0.46
OC[C@@H]1[C@H](c2ccc(-c3ccc(F)cc3)cc2)[C@H]2CN(Cc3ccncc3)CCCCN12,4.3
COCC(=O)N1[C@H](CO)[C@@H](c2ccc(C3=CCCCC3)cc2)[C@@H]1C#N,0.42
CC(C)C#Cc1ccc([C@H]2[C@H]3CN(C(=O)NC(C)C)CCCCN3[C@H]2CO)cc1,-0.26
COCC(=O)N1[C@H](CO)[C@@H](c2ccc(-c3ccccc3OC)cc2)C12CN(C(C)=O)C2,-0.3
SMILES,IDE exosite inh
C[C@@H](NC(=O)C[C@H]1CC[C@H]2[C@@H](COc3ccc(NS(=O)(=O)c4ccc(Cl)cc4)cc3C(=O)N2C)O1)c1ccccc1,0.27
O=S(=O)(c1ccccc1)N1CCCCN2[C@H](CO)[C@H](c3ccc(-c4ccccc4F)cc3)[C@@H]2C1,0.92
N#C[C@H]1[C@H](c2ccc(-c3cccc(F)c3)cc2)[C@H](CO)N1C(=O)NC1CCCC1,-2.6
O=C(CC1CC1)N1CC2(C1)[C@H](c1ccccc1)[C@H](CO)N2Cc1ccccn1,-1.2
CC(C)(O)C#Cc1ccc([C@H]2[C@H](CO)N3CCCCN(C(=O)c4cccnc4)C[C@@H]23)cc1,3.7
O=C(c1ccccc1)N1CC(=O)N2[C@H](CO)[C@@H](c3ccc(/C=C/c4ccccc4)cc3)[C@H]2C1,-0.53
COc1cccc(C(=O)Nc2ccc3c(c2)C(=O)N(C)[C@@H]2CC[C@@H](CC(=O)N[C@@H](C)c4ccccc4)O[C@H]2CO3)c1,-0.77
O=C(Nc1cccc(F)c1)N1CC(=O)N2[C@H](CO)[C@H](c3ccc(-c4ccccc4F)cc3)[C@@H]2C1,4.1
O=C(c1ccc2c(c1)OCO2)N1CC(=O)N2[C@H](CO)[C@@H](c3ccc(C#CC4CCCC4)cc3)[C@@H]2C1,2.5
CCS(=O)(=O)Nc1ccc2c(c1)C(=O)N(C)[C@@H]1CC[C@H](CC(=O)NCc3ccc(OC)cc3)O[C@H]1CO2,0.06
COc1ccc(-c2ccc([C@@H]3[C@@H](CO)N4C(=O)CN(C(=O)c5ccc6c(c5)OCO6)C[C@H]34)cc2)cc1,0.31
COc1cccc(CN2CC3(CCN(S(C)(=O)=O)CC3)c3c(n(C)c4cc(OC)ccc34)[C@@H]2CO)c1,-2.5
O=C(NC[C@H]1N[C@H](CO)[C@@H]1c1ccc(-c2ccccc2)cc1)C1CCC1,-3.5*
COCC(=O)N1CCC2(CC1)CN(Cc1ccccc1Cl)[C@@H](CO)c1[nH]c3cc(OC)ccc3c12,-3.6*
CN(C)CC#Cc1ccc([C@@H]2[C@H](CO)N3CCCCN(C(=O)CN(C)C)C[C@@H]23)cc1,4
COc1ccc2c3c(n(C)c2c1)[C@@H](CO)N(C(=O)CN(C)C)CC31CN(Cc2nccs2)C1,-1.2
COc1ccc2c3c([nH]c2c1)[C@H](CO)N(Cc1ccccc1)CC31CN(C(=O)Nc2cccc(F)c2)C1,-1.7
C[C@@H]1CCCCO[C@H](CN(C)S(=O)(=O)c2cn(C)cn2)[C@H](C)CN([C@@H](C)CO)C(=O)c2cc(NC(=O)Nc3cccc4ccccc34)ccc2O1,-1.7
O=C(Nc1ccc(F)cc1)N1CC(=O)N2[C@H](CO)[C@H](c3ccc(-c4ccc(F)cc4)cc3)[C@@H]2C1,0.3
C[C@@H](O)C#Cc1ccc([C@H]2[C@H](CO)N3CCCCN(C(=O)c4ccncc4)C[C@@H]23)cc1,4.6
O=C(Nc1ccc2c(c1)[C@H]1C[C@@H](CC(=O)N3CCc4ccccc4C3)O[C@@H](CO)[C@H]1O2)c1ccc2c(c1)OCO2,-1
COc1ccc(NC(=O)N2CCCCN3[C@@H](CO)[C@@H](c4ccc(-c5ccccc5C)cc4)[C@@H]3C2)cc1,-4.5*
CN(C)CC(=O)N1CCCCN2[C@@H](CO)[C@@H](c3ccc(/C=C/c4ccccc4)cc3)[C@@H]2C1,-12*
O=C(c1ccccn1)N1CC(=O)N2[C@H](CO)[C@@H](c3ccc(C#Cc4ccccc4)cc3)[C@@H]2C1,-7.3*
COc1ccccc1CNC(=O)C[C@@H]1C[C@@H]2c3cc(NC(=O)C4CCC4)ccc3O[C@@H]2[C@@H](CO)O1,-0.48
SMILES,IDE exosite inh
COc1cccc(S(=O)(=O)N2CCCCN3[C@H](C2)[C@H](c2ccc(C#CCC(C)C)cc2)[C@@H]3CO)c1,-1.4
CC(C)[C@@H]1C(=O)N[C@@H](c2ccc(F)cc2)CC=CC[C@H](C)Oc2ccccc2C(=O)N1C (mixture of isomers),0.4
Cc1ccc(-c2ccc([C@H]3[C@H](CO)N4C(=O)CN(C(=O)Cc5ccccn5)C[C@@H]34)cc2)cc1,0.21
COc1cccc(C(=O)Nc2ccc3c(c2)C(=O)N(C)[C@H]2CC[C@@H](CC(=O)N[C@H](C)c4ccccc4)O[C@@H]2CO3)c1,-3.6*
C/C=C/c1ccc([C@@H]2[C@@H](CO)N(C(C)=O)[C@H]2CN(C)S(C)(=O)=O)cc1,4.5
O=C(NC1CCCC1)N1CCCCN2[C@@H](CO)[C@H](c3ccc(/C=C/c4ccccc4)cc3)[C@@H]2C1,-15*
CCCNC(=O)N1[C@H](C#N)[C@H](c2ccc(-c3cccc(OC)c3)cc2)[C@H]1CO,-1.9
